Source: PubChem BioAssay (National Center for Advancing Translational Sciences (NCATS))
ELG1 DNA repair – qHTS screen for small molecules that inhibit ELG1-dependent DNA repair in human embryonic kidney (HEK293T) cells expressing luciferase-tagged ELG1; HEK293T ELG1-luciferase reporter, luminescence, 16 h; DNA damage induced by 5-fluorouridine; Potency, µM (series often up to 46.1 µM), for inactives: top-dose activity change, negative = inhibition, most hits filed as inhibitors; 330,000 compounds, 2.3% hits; also: % is scaled to controls: 0 for no effect and ±100 for the full control effect; nearly all actives have a fitted effect of over 55% in size
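5-Fluorouridine DNA damage + compound/DMSO, 2,000 cells/well, 16 h, 37 °C/5% CO2. ONE-Glo, 30 min RT, luminescence. Readout = decrease in reporter signal.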
SW480 rereplic – A quantitative high throughput screen for small molecules that induce DNA re-replication in SW480 colon adenocarcinoma cells; SW480 DNA re-replication, Hoechst DNA content imaging, 48 h; Potency, µM (doses to about 46.1 µM), without a hit: at the top dose re-replication activation, most hits filed as activators; 340,000 compounds, 1.8% hits; also: % of control where 0% means no effect; nearly all actives have a fitted effect of over 55% in size
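Cells (250 per well) received 23 nL compound or DMSO by pin tool and were kept 48 hr at 37 C, 5% CO2. Nuclei were then stained with Hoechst for 40 min and scanned for DNA content.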
RORgamma inh – qHTS for inhibitors of ROR gamma transcriptional activity; Drosophila S2 Gal4-RORgamma UAS-luciferase reporter, 20 h; Potency, µM (series often up to 53.6 µM), inactives show at the highest dose activity change, negative = inhibition, hits mostly inhibitors; 310,000 compounds, 5.4% hits; also: % is scaled to controls: 0 for no effect and ±100 for the full control effect; nearly all actives have a fitted effect of over 60% in size
Target sequence (P51450 whole entry, looked up, the tested form may be a part): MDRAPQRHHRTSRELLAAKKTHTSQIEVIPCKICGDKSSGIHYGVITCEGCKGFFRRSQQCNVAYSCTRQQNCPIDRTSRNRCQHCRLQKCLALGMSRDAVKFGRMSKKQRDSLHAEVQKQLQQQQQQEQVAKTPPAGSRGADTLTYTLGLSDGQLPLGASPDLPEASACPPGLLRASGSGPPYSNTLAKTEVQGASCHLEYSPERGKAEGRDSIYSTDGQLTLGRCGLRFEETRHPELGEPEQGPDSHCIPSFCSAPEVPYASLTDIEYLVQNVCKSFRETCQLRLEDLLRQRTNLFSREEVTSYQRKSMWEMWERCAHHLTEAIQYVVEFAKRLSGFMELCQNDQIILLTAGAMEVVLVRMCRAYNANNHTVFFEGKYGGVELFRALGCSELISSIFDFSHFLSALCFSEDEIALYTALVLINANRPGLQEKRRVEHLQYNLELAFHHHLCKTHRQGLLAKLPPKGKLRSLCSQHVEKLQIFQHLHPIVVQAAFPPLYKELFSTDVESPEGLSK
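ROR gamma transcriptional activity was tracked as Gal4-UAS luciferase output in stably transfected Drosophila Schneider cells, with compound added 1 hr before 700 uM copper sulfate induction and a 20 hr ambient-temperature incubation.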
MCF10A rerep – A quantitative high throughput screen for small molecules that induce DNA re-replication in MCF 10a normal breast cells; MCF 10A DNA re-replication, Hoechst nuclear intensity, 48 h; Potency, µM (titrated, usually from 46.1 µM), for inactives: at the highest dose activity, positive = re-replication, actives largely listed as activators; 350,000 compounds, 2.9% hits; also: % of control where 0% means no effect; nearly all actives have a fitted effect of over 50% in size
Gal4-VP16 FLuc – VP16 counterscreen qHTS for inhibitors of ROR gamma transcriptional activity. Drosophila S2 Gal4-VP16 UAS-luciferase, luminescence, 20 h. AID 2546, 2010. 310,000 compounds, 3.5% hits. Potency, µM (top dose mostly 53.6 µM), for inactives: at the top dose activity, negative = inhibition, most hits filed as inhibitors;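 also: Gal4-VP16 expression switched on by copper sulfate through the metallothionein promoter; % is scaled to controls: 0 for no effect and ±100 for the full control effect; nearly all actives have a fitted effect of over 50% in size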
Numbers without * were called inactive; ? = inconclusive; · = no result given; [ ] = dose if it differs, or a comment. This is a sample that favours compounds with a hit; in the whole collection about 10% have one here. Calls follow the shape of the dose curve; as a rule, active = well fitted curve in the direction sought with a large enough effect; inconclusive = small, poorly fitted or top-dose-only effect, or another doubt; inactive = no such curve, though single readings can be large; an effect the other way counts as inactive or inconclusive. Potency is read from the fitted curve at half-maximal effect.

SMILES	ELG1 DNA repair	SW480 rereplic	RORgamma inh	MCF10A rerep	Gal4-VP16 FLuc
CC(C)C[C@H](NC(=O)[C@H](Cc1cnc[nH]1)NC(=O)[C@@H](N)Cc1cnc[nH]1)C(=O)NCC(=O)NCC(=O)N[C@@H](C)C(=O)N[C@@H](CCCCN)C(=O)N[C@@H](CCC(N)=O)C(=O)N[C@@H](C)C(=O)NCC(=O)N[C@@H](CC(=O)O)C(=O)N[C@H](C(=O)O)C(C)C	·	·	11%	·	-1%
O=C(C[n+]1ccccc1)N/N=C/c1ccc(Cl)c(Cl)c1	-5%	-2%	-12%	10%	0%
CCCn1c(=O)c2c(nc3n2CCN3Cc2ccco2)n(C)c1=O	?	-1%	43%	3%	-4%[10 µM]
O=C(Oc1cccccc1=O)c1ccccc1	6%	18µM*	10µM*	?	?
N/C(=N\OC(=O)COc1ccc(Cl)cc1Cl)c1ccccn1	?	-3%	10µM*	-4%	?
Cn1cnc([N+](=O)[O-])c1S(=O)(=O)Oc1ccccc1	·	4.1µM*	·	7.3µM*	·
COc1ccc(CCCO[C@@H](Cn2ccnc2)c2ccc(OC)cc2)cc1	·	·	8.9µM*	·	32µM*
COc1cc(OC)cc(C(=O)N[C@H](C(=O)Nc2nc(-c3ccc(OC)c(OC)c3)cs2)C(C)C)c1	21µM*	5%	8%	?	0%
S=c1[nH]nc(Cc2ccccc2)n1-c1cccc2ccccc12	-9%	7%	4µM*	-29%	?
CCc1nc2oc3ccccc3c(=O)c2c(=O)n1CCOC	6%	1%	-6%	12%	1%
CSc1ccccc1C(=O)NC1CCCN(c2ccc(C(F)(F)F)cn2)C1 (stereo unspecified)	7%	-4%	-5%	5%	1%
COc1cc(/C=C(/C#N)C(=O)Nc2ccc(Cl)cc2)ccc1Oc1nc(Cl)ncc1F	-1%	18%	-5%	?	3%
Brc1csc(/C=N/Nc2nc3ccccc3s2)c1	?	11%	0.56µM*	?	1.3µM*
CCOC(=O)N1CCC(N(CCN(C)C)C(=S)Nc2cccc(C)c2)CC1	5%	-1%	-11%	-5%	-16%
CC(C)CCCCCCNC(=S)Nc1ccc(S(=O)(=O)N2CCOCC2)cc1	?	?	?	13µM*	?
CCCC(C)c1nnc(NC(=O)c2cc(C(=O)OC)cc([N+](=O)[O-])c2)s1 (stereo unspecified)	-13%	-6%	10µM*	28%	16µM*
COc1cccc(/C=N\NC(=O)Cn2nnc3ccccc32)c1O	-6%	?	1.3µM*	?	3.2µM*
C=CCN(c1ccc(C(=O)Nc2ccc3c(c2)n(C)c(=O)n3C)cc1)S(C)(=O)=O	?	-6%	42%[1.91 µM]	?	26%
O=C(Nc1ccc(F)cc1)C1CC(=O)n2ncnc2N1 (stereo unspecified)	?	-7%	18%	1%	-2%
Cc1cccnc1CN1CCN(Cc2nc(C(c3ccccc3)c3ccccc3)no2)CC1	5%	?	11µM*	?	-25%
O=C(Oc1ccc(Cl)c2cccnc12)N1CCCCC1	?	-2%	11%	-12%	7%
O=C(Nc1ccc(F)cc1)OCCOc1ccc([N+](=O)[O-])cc1	2%	2%	?	2%	-5%
CCOc1ccc(NC(=O)CN(C)C(=O)c2cc(-c3ccc(OC)cc3)nc3ccccc23)cc1OCC	9.2µM*	3%	·	16µM*	·
CCOc1cc(NC(=O)c2ccco2)c(OCC)cc1NC(=O)CCc1ccccc1OC	21µM*	2%	-19%	?	-20%
O=CN1CCN(C(=S)NC(=O)c2ccc(Cl)cc2)CC1	9%	-4%	·	-5%	·
SMILES	ELG1 DNA repair	SW480 rereplic	RORgamma inh	MCF10A rerep	Gal4-VP16 FLuc
CSc1nc(SCCO)c2sc3nc(-c4ccco4)c4c(c3c2n1)CC(C)(C)OC4	9%	5%	9%	13µM*	-10%
C=CCNC(=S)NNc1nc(Nc2ccccc2)nc(N2CCCCC2)n1	2%	4%	4µM*	15%	?
CC1CCN(S(=O)(=O)c2ccc3c(c2)C(=NO)c2cc(S(=O)(=O)N4CCC(C)CC4)ccc2-3)CC1	5.2µM*	?	1.8µM*	0.52µM*	0.79µM*
O=C(Nc1nnc(-c2ccncc2)o1)c1cccc(N2C(=O)CCC2=O)c1	2%	1%	-26%	-7%	10%
O=C(N/N=C/c1cccs1)c1cncc(Br)c1	-17%	3%	1µM*	18%	2µM*
N#C/C(=N\Nc1cccc(C(F)(F)F)c1)C(=O)c1csc(-c2cccnc2)n1	?	-7%	?	?	6%
CC[C@@H](C(=O)[C@@H](C)[C@@H](O)[C@H](C)CCc1ccc(C)c(O)c1C(=O)O)[C@H]1O[C@](CC)([C@H]2CC[C@](O)(CC)[C@H](C)O2)C[C@@H]1C	?	?	?	?	6.3µM*
Cc1cccc(N2CCN(C(=O)c3cc4c(=O)n(C)c5ccccc5c4n3C)CC2C)c1 (stereo unspecified)	15µM*	15%	-2%	6%	4%
CCCn1c(SCC(=O)N2CCCC2)nc2c1c(=O)n(C)c(=O)n2C	0%	-15%	30%	8%	-8%
COc1ccc(NC(=O)c2cccc(S(=O)(=O)N3CCCCCC3)c2)cc1	21µM*	-4%	?	5%	1%
COc1ccc(-c2cc(C)no2)cc1S(=O)(=O)N(C)c1ccc(C)c(C)c1	?	-9%	8%	?	-22%
CC(C)CN(CC(C)C)C(=O)COn1nnc2ccc(S(=O)(=O)N3CCOCC3)cc21	?	-6%	·	-6%	·
COc1ccc(NC(=O)C(=O)NCCC2CCCCN2S(=O)(=O)c2cccs2)cc1 (stereo unspecified)	-19%	4.5µM*	·	2.1µM*	·
CC=O	·	·	-5%	·	8%
CCn1cc(/C=C(\NC(=O)c2ccc(OC)c(OC)c2)C(=O)N2CCN(C)CC2)c2ccccc21	2%	0%	1%	6%	-17%
CN(Cc1c(C(=O)N/N=C/c2ccc(O)cc2)nnn1-c1nonc1N)c1ccccc1	-4%	?	-3%	-3%	-5%
O=C1Nc2ccc(Br)cc2C1=C1CCCCC1	?	?	-16%	18µM*	-8%
Cc1cc(O)c(C(=O)/C=C/c2ccc(Cl)cc2)c(=O)o1	?	-1%	15%	?	-17%
COc1ccc(Oc2ncc3nc(-c4cccs4)c(=O)n(C)c3n2)cc1	·	·	-3%	·	10%
CCc1ccc(N2CC(C(=O)Nc3cccc(C(=O)NC4CC4)c3)CC2=O)cc1 (stereo unspecified)	21%	22%	·	7%	·
CSc1nc(N(C)NC(=O)c2ccc(Cl)cc2)c2ccccc2n1	-20%	0.58µM*	-18%	?	-3%
CCCCn1c(N)c(N(CC)C(=O)c2ccc(-c3ccc(Cl)cc3)o2)c(=O)[nH]c1=O	10%	23%	·	3%	·
